Source: PubChem BioAssay AID2540 (Sanford-Burnham Center for Chemical Genomics, 2010)
Among all 330,000 compounds or so, about 4,100 (1.2%) were called active. The full list was thinned out, with actives kept by preference. A number with no mark means an inactive call. Rule as the data show it: active = inhibition above about 50%; inactive = the rest.

These compounds were tested against Sentrin-specific protease 8 (Homo sapiens) (UniProt Q96LD8) (assay: SENP8 protease inhibitors, primary screen, biochemical, luminescence (AID 2540)). Conditions: purified SENP8, Z-RLRGG-aminoluciferin cleavage, at 10 µM, hits give high values.
Sequence of Sentrin-specific protease 8 (Homo sapiens) (Q96LD8 whole entry, looked up): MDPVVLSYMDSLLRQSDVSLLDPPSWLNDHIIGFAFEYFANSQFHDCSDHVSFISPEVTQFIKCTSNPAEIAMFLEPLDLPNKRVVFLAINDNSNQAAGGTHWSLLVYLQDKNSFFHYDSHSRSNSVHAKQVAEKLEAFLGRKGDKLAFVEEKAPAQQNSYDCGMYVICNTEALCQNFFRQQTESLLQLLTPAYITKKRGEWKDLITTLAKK
Compound CC(CNc1ccc([N+](=O)[O-])cc1)NC(=O)c1ccccc1Br (stereo unspecified) has an inhibition of 0%. Clc1ccc(C=NC23CN4CN(CN(C4)C2)C3)cc1 gave an inhibition of 8.45%. In the case of O=C(NCc1cccnc1)c1cccc(-c2cc3ccccc3oc2=O)c1, the inhibition is reported as -8.55%. Work on O=S1(=O)CC/C(=N\Nc2ccc(F)cc2)c2ccsc21 yielded an inhibition of -11.5%. Work on Cc1cc(OC(=O)c2ccc(OC(C)C)cc2)c([N+](=O)[O-])c(=O)[nH]1 yielded an inhibition of 1.33%. With O=C(Nc1ccc(Cl)cn1)c1ccc2c(c1)OCCO2 the inhibition was 75.8% (active). In the case of CCN1CCN(c2nc(Nc3cccc(F)c3)nc(N)c2[N+](=O)[O-])CC1, the inhibition is reported as -4.79%. With CC(NC(=O)Nc1ccccc1)C(c1cccs1)N1CCN(c2ccccc2)CC1 (stereo unspecified) the inhibition was -7.79%. Compound CCn1c2ccccc2c2cc(NC(=O)Nc3ccc([N+](=O)[O-])cc3C)ccc21 has an inhibition of -10.4%. Work on CCc1ccc(NC(=O)CCNS(=O)(=O)c2cccs2)cc1 yielded an inhibition of -0.839%. CCOc1ccc(S(=O)(=O)N2CCC(C(=O)NCC(=O)Nc3cccc(Cl)c3C)CC2)cc1 was tested, and the inhibition was 3.22%. Compound COc1cc(/C=N/N=C(\N)c2nonc2N)cc(OC)c1OC has an inhibition of -1.1%. CSc1sc(C(=O)NC(=O)NCc2cccnc2)c(C)c1-c1ccon1 showed an inhibition of 4.14%. Cc1ccc(NC(=O)CC2C(=O)N(Cc3ccccc3)C(=S)N2NC(=O)c2cccc(F)c2)c(C)c1 (stereo unspecified) gave an inhibition of -4.05%. With COc1cc(/C=N/NC(=O)CCc2n[nH]c(=O)[nH]c2=O)ccc1O the inhibition was 1.52%. Compound CCOC(=O)C1(Cc2cccc(OC)c2)CCN(Cc2csc(C(C)=O)c2)CC1 has an inhibition of -11.2%. In the case of O=C(O)c1cccc(N=NN2CCCCCC2)c1, the inhibition is reported as 88.8% (active). For Cc1ccc(C(=O)O/N=C(\N)c2ccccn2)cc1Cl, the inhibition was 78% (active). COc1ccc(C)cc1N(C)C(=O)c1coc(=O)c2ccccc12 gave an inhibition of -8.47%. In the case of O=C(Nc1c2c(nn1-c1ccc(F)cc1)CS(=O)C2)C12CC3CC(CC(C3)C1)C2 (stereo unspecified), the inhibition is reported as -3.44%. CC(C)c1ccc(C(=O)OC2CCOC2=O)cc1 (stereo unspecified) gave an inhibition of 2.09%. With CCCc1ccc(OCCNC(=O)c2ccco2)cc1 the inhibition was 2.92%. In the case of O=C(NCC(=O)N1CCN(c2ccccc2O)CC1)c1ccc2ccccc2c1, the inhibition is reported as -4.96%. In the case of O=C1/C(=C/c2cccs2)CCc2ccccc21, the inhibition is reported as 96.5% (active). Work on CCOC(=O)C1CCN(S(=O)(=O)c2ccc3c(c2)N(C(C)=O)CCO3)CC1 yielded an inhibition of -1.03%. Cc1ccccc1Nc1nc(-c2cccnc2)cs1 showed an inhibition of 44%. For CCOC(=O)c1cnc2[nH]c3ccccc3n2c1=O, the inhibition was 78.1% (active). O=C(Nc1cccnc1Cl)c1cc(-c2ccccc2O)on1 showed an inhibition of -7.17%. In the case of CCc1cc(C(=O)Nc2nnc(C3CC3)s2)sc1C, the inhibition is reported as 2.73%. Cn1cccc1Cc1nnc(SCC(=O)NCc2ccc3c(c2)OCO3)n1CCc1ccccc1 was tested, and the inhibition was 2.69%. With Cc1nc(C(=O)N2CCCC(C(=O)c3ccc(Cl)cc3)C2)cs1 (stereo unspecified) the inhibition was -2.8%. In the case of O=c1c2c(nc3cc(-c4cccc(Cl)c4)[nH]n13)CCCC2, the inhibition is reported as 61.8% (active). CCOC(=O)c1cnc2sccn2c1=O was tested, and the inhibition was -2.74%. With C=CCN(C(=O)Nc1ccc2c(c1)nc(C)n2C)c1ccccc1 the inhibition was 0.305%. O=C(Nc1ccc(F)cc1)c1cc2c(s1)CCCC2 was tested, and the inhibition was 90.8% (active). With O=C(N/N=C/c1ccc([N+](=O)[O-])cc1)C(=O)N1CCCC1 the inhibition was -9.06%.
